These results are taken from PubChem BioAssay.

The structures appear in SMILES notation. Activity calls are given as the source filed them. Unless noted, the rule behind the calls is not given here.

The nature of assay [1]: compounds binding Alexa647 anti-His antibody – biochemical, small-molecule microarray, 635 nm fluorescence, artefact control for SMM control protein annotation, primary screen (AID 1128).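 Note: score merges feature fluorescence with signal-to-noise for each printed compound spot.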 As to conditions: higher = more signal.
Assay [2] deals with Human papillomavirus type 1a E7 protein (residues 1-88). As to the kind of experiment: HPV1a E7 small-molecule binders, primary screen, biochemical, small-molecule microarray, residues 1-88, 635 nm (AID 1129). The following applies: small-molecule microarray binding, fluorescence 635 nm; higher = more signal.
In assay [3] the target is Focal adhesion kinase 1 (Homo sapiens) (UniProt Q05397). As to the kind of experiment: PTK2 protein binding on printed compound slides – biochemical, small-molecule microarray, 635/667 nm fluorescence, BSA, DTT, primary screen (AID 1130).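 Note: composite of spot emission at 667 nm and signal to noise over triplicate slides.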 As to conditions: 635 nm fluorescence, higher = more signal.
Assay [4] has as its system Fibrinogen (Alexa647-labelled). The assay can be described thus: Alexa647-fibrinogen binding to printed small molecules – biochemical, small-molecule microarray, 635/667 nm fluorescence, artefact control for SMM control-protein annotation, profiling panel (AID 1131).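 Note: z-score merges 667 nm fluorescence with per-spot signal-to-noise over triplicate slides.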 As to conditions: fibrinogen-A647 binding fluorescence, higher = more signal.
Assay [5] has as its target Follistatin (Homo sapiens) (UniProt P19883). The assay can be described thus: FST protein binding to printed compounds – biochemical, small-molecule microarray, 635/667 nm fluorescence, primary screen (AID 1132). As to conditions: 635 nm fluorescence, higher = more signal.
Assay [6] concerns the target Fibroblast growth factor 2 (Homo sapiens) (UniProt P09038). As to the kind of experiment: basic fibroblast growth factor binding to printed compounds – biochemical, small-molecule microarray, 635/667 nm fluorescence, primary screen (AID 1133). The following applies: FGF2, fluorescence 635/667, higher = more signal.
Assay [7] can be described thus: JC-1 mitochondrial potential readout, lung cancer cells – cell-based, A549, JC-1 fluorescence, basal, 24 h, 100 nL, profiling panel (AID 1138).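 Note: A549 lung adenocarcinoma cells under basal conditions with no added stimulus; test concentration not given here.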 As to conditions: higher = more signal.
Another assay deals with Lefty1. The assay can be described thus: Lefty1 protein binding to printed compounds – biochemical, small-molecule microarray, 635/667 nm fluorescence, primary screen (AID 1139). The following applies: fluorescence 635/667, higher = more signal.
Assay [8] relates to wheat germ agglutinin (Triticum aestivum), Alexa647-labelled. The assay can be described thus: Alexa647-WGA lectin binding to printed small molecules – biochemical, small-molecule microarray, 635/667 nm fluorescence, artefact control for SMM control-protein annotation, profiling panel (AID 1140).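 Note: score merges 667 nm feature emission with signal to noise over triplicate slides.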 The following applies: WGA-A647 binding, 635 nm fluorescence, higher = more signal.

The target of assay [9] is Luciferin 4-monooxygenase (Photinus pyralis) (UniProt P08659). The assay can be described thus: inhibition of purified Photinus pyralis luciferase – biochemical, luminescence, purified enzyme, 2006 set, primary screen (AID 1141).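 Note: cell-free assay with purified firefly luciferase at 100 ng per well in PBS; test concentration not given here.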 As to conditions: purified firefly luciferase, SteadyGlo luminescence, 30 min; higher = more signal, called active from +8 up or from −8 down.
Assay [10] relates to Wnt5a (protein binding on small-molecule microarray). As to the kind of experiment: small molecules binding Wnt5a protein – biophysical, small-molecule microarray, 635/667 nm fluorescence, primary screen (AID 1142).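 Note: fluorescence read at 667 nm with signal to noise per printed feature.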 The following applies: 635 nm fluorescence, higher = more signal.
The nature of assay [11]: ATP-based viability of Huh7 replicon cells – cell-based, CellTiter-Glo luminescence, basal, 48 h, cytotoxicity control for HCV replication inhibitor project, primary screen (AID 1143).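 Note: Huh7 hepatoma cells carrying a hepatitis C replication reporter with no stimulus; test concentration not given here.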 As to conditions: higher = more signal, called active from +8 up or from −8 down.
The nature of assay [12]: Pseudomonas biofilm growth suppression – PAO1 strain, BacTiter-Glo luminescence, LB-PBS, primary screen (AID 1144). As to conditions: P. aeruginosa PAO1 biofilm, 12 h, higher = more signal.
Assay [13] is described as follows: basal CRE-LacZ reporter activity in PC12 – cell-based, unstimulated, primary screen (AID 1145). As to conditions: no forskolin, luminescence, 4.5 h, higher = more signal, called active from +8 up or from −8 down.
Assay [14] is described as follows: forskolin-driven CRE-LacZ activity in PC12 – cell-based, CRE-LacZ reporter, forskolin-stimulated, primary screen (AID 1146).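 Note: PC12 cells with 6xCRE LacZ reporter stimulated by forskolin 10 µM; beta-galactosidase reporter signal reflecting CREB driven transcription.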 The following applies: luminescence, 4.5 h, higher = more signal, called active from +8 up or from −8 down.
The target in assay [15] is Streptavidin (Streptomyces avidinii) (UniProt P22629). The assay can be described thus: compounds binding control protein streptavidin – biophysical, small-molecule microarray, 635/667 nm fluorescence, artefact control for SMM compound annotation, primary screen (AID 1147).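 Note: signal reflects streptavidin binding to arrayed compounds as a control protein.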 The following applies: higher = more signal.
Assay [16] can be described thus: probe aInhba binding on compound microarray – biochemical, small-molecule microarray, 635/667 nm fluorescence, primary screen (AID 1148).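 Note: score merges 667nm spot fluorescence with signal-to-noise for antibody binding to printed compounds.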 The following applies: higher = more signal.
Assay [17] has as its target Torsin-1A (Homo sapiens) (UniProt O14656). The assay can be described thus: TOR1A wild-type binding on microarray – cell lysate, small-molecule microarray, lysate, 635/667 nm, primary screen (AID 1149). As to conditions: COS7 hTOR1A-WT lysate, 635 nm fluorescence, higher = more signal.
Assay [18] has the same target. The assay can be described thus: torsin A mutant lysate binding on microarrays – cell lysate, small-molecule microarray, COS7 lysate, 635/667 nm fluorescence, primary screen (AID 1150).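 Note: score pools 667 nm emission and signal to noise measuring lysate protein binding.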 As to conditions: COS7 hTOR1A mutant lysate, 635 nm fluorescence, higher = more signal.
Assay [19] relates to Sonic hedgehog protein (Shh). As to the kind of experiment: Sonic hedgehog microarray binding compounds – biochemical, small-molecule microarray, 635/667 nm fluorescence, primary screen (AID 1151).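 Note: Shh protein binding to compounds spotted on small-molecule microarray slides; score combines spot fluorescence intensity with signal-to-noise across triplicate slides.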 As to conditions: 635 nm fluorescence, higher = more signal.

Chain of Fibroblast growth factor 2 (Homo sapiens) (P09038 whole entry, looked up): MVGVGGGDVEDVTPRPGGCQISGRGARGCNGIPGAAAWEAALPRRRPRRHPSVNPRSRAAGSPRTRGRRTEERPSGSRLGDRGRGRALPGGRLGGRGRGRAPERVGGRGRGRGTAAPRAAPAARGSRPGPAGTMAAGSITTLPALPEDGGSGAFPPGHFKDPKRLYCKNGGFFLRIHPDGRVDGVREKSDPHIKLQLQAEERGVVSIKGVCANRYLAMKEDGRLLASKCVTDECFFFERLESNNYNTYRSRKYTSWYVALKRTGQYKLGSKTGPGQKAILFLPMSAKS
Chain of Torsin-1A (Homo sapiens) (O14656 whole entry, looked up): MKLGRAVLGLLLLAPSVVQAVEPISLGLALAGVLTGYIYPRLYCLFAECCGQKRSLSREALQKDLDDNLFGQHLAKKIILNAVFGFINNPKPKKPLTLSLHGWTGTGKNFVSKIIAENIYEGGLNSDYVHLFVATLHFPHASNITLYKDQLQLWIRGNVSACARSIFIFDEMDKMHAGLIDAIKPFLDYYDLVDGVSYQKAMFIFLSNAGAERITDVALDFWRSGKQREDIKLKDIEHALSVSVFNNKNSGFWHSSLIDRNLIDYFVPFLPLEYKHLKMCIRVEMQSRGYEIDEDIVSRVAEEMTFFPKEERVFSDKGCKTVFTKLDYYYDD
Chain of Focal adhesion kinase 1 (Homo sapiens) (Q05397 whole entry, looked up): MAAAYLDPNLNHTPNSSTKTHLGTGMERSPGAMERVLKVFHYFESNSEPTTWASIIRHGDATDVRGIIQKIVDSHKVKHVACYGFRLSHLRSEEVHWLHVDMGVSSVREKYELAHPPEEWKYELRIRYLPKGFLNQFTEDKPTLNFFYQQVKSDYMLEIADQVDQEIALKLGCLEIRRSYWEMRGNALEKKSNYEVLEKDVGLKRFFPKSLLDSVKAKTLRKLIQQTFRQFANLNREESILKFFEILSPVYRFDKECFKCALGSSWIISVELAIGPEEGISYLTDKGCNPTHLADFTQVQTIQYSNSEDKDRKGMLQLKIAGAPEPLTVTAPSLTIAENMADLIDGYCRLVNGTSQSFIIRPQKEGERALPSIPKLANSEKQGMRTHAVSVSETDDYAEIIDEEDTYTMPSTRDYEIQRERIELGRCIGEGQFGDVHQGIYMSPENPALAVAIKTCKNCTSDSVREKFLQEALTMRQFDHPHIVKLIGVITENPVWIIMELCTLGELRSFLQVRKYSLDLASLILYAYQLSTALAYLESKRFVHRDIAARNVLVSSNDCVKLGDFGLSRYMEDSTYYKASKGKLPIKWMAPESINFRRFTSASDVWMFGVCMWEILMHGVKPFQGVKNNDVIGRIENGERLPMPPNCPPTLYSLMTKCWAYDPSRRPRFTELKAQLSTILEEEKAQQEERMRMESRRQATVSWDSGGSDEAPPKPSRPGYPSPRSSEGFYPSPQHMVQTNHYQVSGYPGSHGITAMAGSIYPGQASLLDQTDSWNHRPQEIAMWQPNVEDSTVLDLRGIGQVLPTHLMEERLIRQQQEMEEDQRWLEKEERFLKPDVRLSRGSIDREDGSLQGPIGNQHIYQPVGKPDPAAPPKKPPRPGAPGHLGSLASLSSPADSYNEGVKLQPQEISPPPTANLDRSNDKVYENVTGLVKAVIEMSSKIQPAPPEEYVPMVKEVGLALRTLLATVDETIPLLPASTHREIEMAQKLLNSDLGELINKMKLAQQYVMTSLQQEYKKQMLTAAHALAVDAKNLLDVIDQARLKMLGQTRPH
Chain of Luciferin 4-monooxygenase (Photinus pyralis) (P08659 whole entry, looked up): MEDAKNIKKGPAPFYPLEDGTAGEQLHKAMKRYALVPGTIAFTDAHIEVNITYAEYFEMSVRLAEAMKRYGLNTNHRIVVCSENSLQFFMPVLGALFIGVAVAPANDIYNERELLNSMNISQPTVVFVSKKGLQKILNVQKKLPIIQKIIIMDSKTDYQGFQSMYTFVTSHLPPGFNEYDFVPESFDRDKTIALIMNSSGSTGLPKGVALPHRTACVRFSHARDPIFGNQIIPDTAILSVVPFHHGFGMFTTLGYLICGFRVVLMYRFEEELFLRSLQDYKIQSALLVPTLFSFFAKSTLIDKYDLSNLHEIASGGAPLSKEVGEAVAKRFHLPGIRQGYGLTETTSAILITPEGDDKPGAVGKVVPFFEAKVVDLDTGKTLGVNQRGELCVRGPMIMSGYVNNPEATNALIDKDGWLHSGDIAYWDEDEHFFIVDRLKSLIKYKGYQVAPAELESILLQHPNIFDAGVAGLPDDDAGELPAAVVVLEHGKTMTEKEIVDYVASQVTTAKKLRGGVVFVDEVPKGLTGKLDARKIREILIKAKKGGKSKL
Chain of Streptavidin (Streptomyces avidinii) (P22629 whole entry, looked up): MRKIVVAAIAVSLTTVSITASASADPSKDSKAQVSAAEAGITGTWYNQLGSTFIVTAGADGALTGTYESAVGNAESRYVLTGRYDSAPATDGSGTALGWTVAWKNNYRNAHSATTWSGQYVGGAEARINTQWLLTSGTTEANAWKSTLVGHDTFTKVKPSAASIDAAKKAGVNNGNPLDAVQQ
Chain of Follistatin (Homo sapiens) (P19883 whole entry, looked up): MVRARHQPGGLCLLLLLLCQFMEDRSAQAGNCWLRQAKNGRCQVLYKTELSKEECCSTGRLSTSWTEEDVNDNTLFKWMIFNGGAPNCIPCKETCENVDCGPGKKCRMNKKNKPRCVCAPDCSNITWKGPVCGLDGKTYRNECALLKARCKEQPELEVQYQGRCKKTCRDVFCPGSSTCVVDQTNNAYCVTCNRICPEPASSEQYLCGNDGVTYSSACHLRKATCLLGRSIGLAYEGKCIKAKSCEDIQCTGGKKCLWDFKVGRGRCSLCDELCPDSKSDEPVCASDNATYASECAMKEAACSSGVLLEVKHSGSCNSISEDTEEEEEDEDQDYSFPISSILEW

For the compound `Cn1cccc1C(O)C1C=CC2C(=O)NC(=O)C2N1Nc1ccc(Cl)cc1Cl` (stereo not given), the composite z-score in assay [1] came to 1.43; in assay [2] it was 1.24; in assay [3] it was 1.42; in assay [4], 1.02; in assay [5] it was 1.28; in assay [6] it was 0.0937. The composite z-score was -0.207 with Lefty1; 1.15 in assay [8]; 0.0792 in [10]; 1.37 in assay [15]; 0.374 in assay [16]; 0.887 with Torsin-1A (Homo sapiens) [17]. The values for the composite z-score (with Torsin-1A (Homo sapiens) [18]; in assay [19]) were 1.05 and -0.269, respectively. Also, the z-score in assay [7] is -0.13; in assay [9], -1.4 (inactive); in assay [11], -0.316 (inactive); in [12], -0.668 (inactive); in assay [13] it was 0.812 (inactive); in [14] it was 2.09 (inactive).

With `CC(c1ccccc1)C(O)C1C=CC2C(=O)N(c3ccccc3)C(=O)C2N1Nc1ccc([N+](=O)[O-])cc1` (stereo not given), the composite z-score in assay [1] amounted to 1.75; in assay [2], 1.25; in [3], 0.605; in [4], 1.03; in [5], 1.03; in [6], 0.328. Also, the composite z-score amounted to 0.44 with Lefty1; 0.783 in assay [8]; 0.523 in [10]; 0.656 in [15]; 0.118 in assay [16]; 0.971 with Torsin-1A (Homo sapiens) [17]. Also, the composite z-score with Torsin-1A (Homo sapiens) [18] worked out at 0.29; in [19] it was 0.513. Moreover, the z-score is -0.915 in [7]; 1.58 (inactive) in assay [9]; -0.664 (inactive) in assay [11]; -1.53 (inactive) in assay [12]; -0.48 (inactive) in [13]; 0.624 (inactive) in assay [14].

Consider `CCOC(=O)C1=CC[C@@H](c2cccc(Cl)c2)N(S(=O)(=O)c2ccc(C)cc2)C1`, for which the composite z-score in assay [1] is 1.66; in [2], 1.14; in [3], 0.399; in assay [4], -0.112; in [5], 0.191; in [6] it was -0.0072. The composite z-score with Lefty1 was -0.345; in assay [8] it was 0.844; in assay [10], -0.159; in assay [15], 0.449; in [16], 0.0173; with Torsin-1A (Homo sapiens) [17] it was 0.176. Further, the composite z-score with Torsin-1A (Homo sapiens) [18] is 0.193; in assay [19], -0.327. For the same compound, the z-score was 2.48 in [7]; -2.75 (inactive) in assay [9]; -5.08 (inactive) in [11]; -0.06 (inactive) in assay [12]; -0.574 (inactive) in [13]; 0.132 (inactive) in [14].

Turning to `CN(C)C(=O)[C@@]1(Cc2ccccc2CN=[N+]=[N-])N=C(c2ccc(OCCCO)cc2)O[C@H]1c1ccccc1CN=[N+]=[N-]`, the composite z-score is 2.33 in [1]; 1.21 in [2]; 0.419 in [3]; 0.856 in [4]; 0.652 in assay [5]; -0.025 in [6]. The composite z-score in the assay with Lefty1 was -0.483; in [8] it was 1.12; in [10] it was 0.507; in [15], 1.1; in assay [16], 0.575; with Torsin-1A (Homo sapiens) [17], 0.0276. Moreover, the composite z-score with Torsin-1A (Homo sapiens) [18] is 0.767; in [19], -0.304. Further, the z-score was 1.43 in assay [7]; 0.184 (inactive) in assay [9]; -3.14 (inactive) in assay [11]; 0.427 (inactive) in assay [12]; 2.69 (inactive) in assay [13]; 0.517 (inactive) in [14].

Consider `C=CCN1C(=O)[C@@]2(O[C@@H](CCn3cc([C@H](O)c4ccccc4)nn3)[C@H]([Si](C)(C)c3ccc(OC)cc3)[C@H]2C)c2cc(N3CCC3=O)ccc21`, for which the composite z-score is 1.65 in [1]; 1.09 in [2]; -0.082 in assay [3]; -0.117 in [4]; 0.345 in assay [5]; 0.0863 in assay [6]. The composite z-score in the assay on Lefty1 was -0.127; in assay [8], 0.552; in assay [10], -0.162; in [15], -0.101; in assay [16] it was -0.154; in the assay with Torsin-1A (Homo sapiens) [17], 0.195. Also, the results for the composite z-score (with Torsin-1A (Homo sapiens) [18]; in [19]) were 0.183 and -0.0053, respectively. In addition, the z-score in assay [7] is 2.25; in assay [9], -1.21 (inactive); in [11], -1.83 (inactive); in assay [12], -1.01 (inactive); in [13], 17 (active); in assay [14] it was -1.02 (inactive).
